Screens (PubChem)
The entries come from a sample that favours hits as a whole.
Shiga toxin inh = Shiga toxin inhibition; AID 2315; Vero cells, Shiga toxin protein synthesis inhibition reporter; hit rate 9.2% among 290,000; inhibition, % at 38.7 µM; in the data active means inhibition mostly above about 28%, no sharp cut-off; inactive means mostly below about 43%
Cycloheximide cs = counter-screen for Shiga toxin inhibitors: cycloheximide protein synthesis inhibition; cell reporter, cycloheximide protein synthesis inhibition counterscreen; AID 2314; max response, %; hit rate 12% among 300,000; in the data active means max response mostly above about 13%, no sharp cut-off; inactive means mostly below about 14%; further: read at 38.3 µM for the half of the compounds with a filed dose
Tb PYK inh = blocks Trypanosoma brucei pyruvate kinase | AID 624173 | hit rate 0.12% among 410,000 | Q57TT1 | TbPYK enzyme, Kinase-Glo Plus ATP luminescence, 45 min | Potency, µM (top dose mostly 76.8 µM), most hits filed as inhibitors; further: nearly all actives have a fitted effect of over 50% in size
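Enzyme and substrate buffer are dispensed first and compound is pin-transferred. ADP at 130 uM final then starts the reaction, which runs 45 min at room temperature. Detection reagent is added for 10 min before luminescence is imaged.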
RE007 growth inh = less growth of the S. pombe RE007 Vpr strain. hit rate 0.21% among 360,000. Potency, µM (series often up to 92.2 µM), hits mostly inhibitors. S. pombe RE007 Vpr strain, BacTiter-Glo ATP luminescence, 24 h; active means well fitted falling curve with a large enough effect; inconclusive means small, poorly fitted or top-dose-only effect; inactive means no such curve, though single readings can be large or run the other way; further: nearly all actives have a fitted effect of over 50% in size
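Fission yeast RE007 carrying one integrated HIV-1 vpr copy, seeded at OD 0.01 in PMG+AL medium with 23 nL pinned compound. Grown 24 h at 30 degrees; viability read by BacTiter-Glo luminescence after 5 min.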
Giardia FBPA inh = Giardia lamblia aldolase inhibition | A8B2U2 | purified Giardia FBPA | Potency, µM (doses to about 59.6 µM), hits mostly inhibitors | hit rate 0.71% among 290,000 | AID 2451; further: nearly all actives have a fitted effect of over 55% in size
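40 nM FBPA preincubated 10 min at RT with compound (up to 57.5 uM final), then substrate plus GAPDH/TPI/NAD/arsenate coupling and diaphorase/resazurin added. Fluorescence read after 20 min at RT, 525/598 nm.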
LmPK inh = blocks Leishmania mexicana pyruvate kinase activity | purified LmPK, Kinase-Glo ATP luminescence, 1 h | Potency, µM (highest dose often 57.5 µM), actives largely listed as inhibitors | hit rate 0.37% among 290,000 | AID 1721
Target sequence (Q27686 whole entry, looked up): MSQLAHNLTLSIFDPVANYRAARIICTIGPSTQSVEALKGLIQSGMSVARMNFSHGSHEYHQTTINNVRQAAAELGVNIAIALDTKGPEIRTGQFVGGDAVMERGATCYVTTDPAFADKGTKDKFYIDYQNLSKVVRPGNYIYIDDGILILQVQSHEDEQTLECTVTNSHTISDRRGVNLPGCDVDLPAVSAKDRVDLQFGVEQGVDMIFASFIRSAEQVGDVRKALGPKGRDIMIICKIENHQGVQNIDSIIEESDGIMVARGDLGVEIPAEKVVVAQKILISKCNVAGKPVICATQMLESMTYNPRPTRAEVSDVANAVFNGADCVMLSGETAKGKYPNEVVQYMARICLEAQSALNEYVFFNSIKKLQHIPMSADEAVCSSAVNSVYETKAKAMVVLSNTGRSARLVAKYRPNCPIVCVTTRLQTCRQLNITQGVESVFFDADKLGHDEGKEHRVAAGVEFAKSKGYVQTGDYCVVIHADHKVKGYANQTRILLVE
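0.1 nM LmPK, 0.5 mM PEP, 0.1 mM ADP; 50 mM imidazole pH 7.2, 7 mM MgCl2, 50 mM KCl; 1 h RT. Kinase-Glo luminescence readout, normalized to no-enzyme (full inhibition) and uninhibited wells.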
Hits are given with their value; n = inactive; u = inconclusive; x = no result shown; [ ] = dose if it differs, or a comment. Unless noted, the call rests on the fitted dose curve; in most records, active means well fitted curve in the direction sought with a large enough effect; inconclusive means small, poorly fitted or top-dose-only effect, or another doubt; inactive means no such curve, though single readings can be large; an effect the other way counts as inactive or inconclusive.

SMILES	Shiga toxin inh	Cycloheximide cs	Tb PYK inh	RE007 growth inh	Giardia FBPA inh	LmPK inh
O=C(Nc1ccc2c(c1)OCO2)c1cc(-c2ccncc2)nc2ccccc12	n	19	n	n	n	n
N#C/C(=N\Nc1ccc(F)cc1)C(=O)C1CC1	n	n	n	n	n	n
COc1ccc(C(=O)Nc2ccc(CN3CCS(=O)(=O)CC3)cc2)cc1	n	n	n	n	n	n
Cc1ccc(NC(=O)Cn2c(=O)n(CCCCC(=O)NCc3ccccc3Cl)c(=O)c3ccccc32)cc1	x	x	n	x	x	x
O=C(CNC(=O)[C@@H]1Cc2ccccc2CN1)NC1CCCC1	n	24.3	n	n	x	n
O=C(O)CCCC/C=C(\c1ccccc1)c1cccnc1	x	x	n	x	x	x
CN1CCN(C(=O)/C=C/c2c(F)cccc2Cl)CC1	n	19.3	n	n	n	n
Cc1ccc(Cn2ccnc2C(=O)Nc2ccccc2)cc1	87	27	n	n	n	n
CCc1sc(Nc2ccc(C)cc2Br)nc1-c1cc2cccc(OC)c2oc1=O	x	x	n	x	x	x
CCOc1ccc(CNC(=O)Cn2nc(C)c3c(C)n(-c4ccc(C)cc4)nc3c2=O)cc1	n	n	n	n	n	n
COc1cccc(/C=N/NC(=O)c2cnccn2)c1	86	75	n	n	n	n
CC(CNC(=O)CN1C(=O)COc2ccc(S(=O)(=O)N3CCCCCC3)cc21)c1ccccc1 (configuration not stated)	x	x	n	x	x	x
COc1ccccc1NC(=O)CSc1nnc(-c2ccccn2)o1	n	n	n	n	n	n
N/C(=N\OC(=O)CSc1ccccc1)c1cccc([N+](=O)[O-])c1	n	32.7	n	n	n	n
CCC(C)(C)NC(=O)/C=C/c1cnc2ccccc2n1	77	73	n	n	n	n
COC(=O)N/N=C\c1c(C)nn(-c2ccccc2)c1Cl	58.0	23.2	n	n	n	n
N#Cc1ccc(OCc2ccc(C(=O)O)o2)cc1	n	n	n	n	n	n
O=C(Nc1nc2ccccc2n1CCOc1ccccc1)c1ccco1	n	48	n	n	u	n
O=C(O)C1CC(=O)N(CCOc2ccccc2)C1 (configuration not stated)	n	n	n	n	n	n
O=C(CSc1ncnc2sc3c(c12)CCCC3)c1ccco1	156.3	68.3	n	n	n	n
CCN(CC)S(=O)(=O)c1cc(C(=O)Nc2cc(C)on2)c(Cl)cc1Cl	n	n	n	n	n	n
CC#CCc1cc2ccccc2c(=O)o1	n	5.2	n	n	n	n
CC(C)(C)c1ccc(C(=O)NC(=S)NCc2ccco2)cc1	n	24	n	n	x	n
Cc1ccc(NC(=O)COC(=O)c2ccccc2Cl)cc1S(=O)(=O)N(C)C	71	32	n	n	n	n
COc1cccc(CNC(=O)CCc2c(C)c3ccc(O)c(C)c3oc2=O)c1	x	x	n	x	x	x
SMILES	Shiga toxin inh	Cycloheximide cs	Tb PYK inh	RE007 growth inh	Giardia FBPA inh	LmPK inh
CCc1ccc(N2C(=O)CN(Cc3cccs3)C2=S)cc1	n	28.1	n	n	n	n
CCCCNC(=O)CSc1nc2n[nH]c(C)c2c(=N)n1-c1ccccc1CC	x	x	n	x	x	x
CCOc1ccccc1NC(=O)c1nnn(CC(=O)Nc2ccccc2CC)c1N	x	x	n	x	x	x
Fc1ccc2nc(N3CCOCC3)sc2c1	107	35	n	n	n	n[11.5 µM]
O=C(Nc1nc(-c2ccc3c(c2)OCO3)cs1)C1CC1	66	44	n	n	n	n
Cn1c(NN)nc2ccccc2c1=O	33.1	36.5	n	n	u	n
NC(=O)COC(=O)c1sc2ccccc2c1Cl	n	n	n	n	n	n
CCCC(=O)Nc1nnc(-c2ccc3c(c2)OCCO3)o1	58	31	n	n	n	n
O=C(Nc1ccc(/C=C/c2ccc(NC(=O)c3cc(S(=O)(=O)O)c4cccnc4c3O)cc2S(=O)(=O)O)c(S(=O)(=O)O)c1)c1cc(S(=O)(=O)O)c2cccnc2c1O	x	x	n	x	x	x
